Data from PubChem BioAssay (Tox21).
Inconclusive results are not listed. Activity calls are given as the source filed them. Calls come from the whole dose curve; as a rule, active = well fitted curve in the direction sought with a large enough effect in the repeat runs; inconclusive = weak or mixed curves; inactive = no such curve, though single readings can be large; an effect the other way counts as inactive or inconclusive.

Legend:
[1] = qHTS RealTime-Glo MT Cell Viability Assay in HepG2 cells - 40 hour (AID 1224870); note: nearly all actives have a fitted effect of over 50% in size
In short: (§1)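 Real-time viability: cells seeded at 600 per well together with NanoLuc and cell-permeant prosubstrate, compounds added after 5 h incubation. Luminescence tracked at 0, 8, 16, 24, 32 and 40 h of exposure.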

[2] = qHTS RealTime-Glo MT Cell Viability Assay in HEK293 cells - 16 hour (AID 1224872); note: nearly all actives have a fitted effect of over 50% in size; note: potency is the fitted concentration of half-maximal effect
In short: (§2)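 Cells + reagent dispensed (600 cells/well, HEK293) → 5 h at 37 C/5% CO2 → 23 nL compound in DMSO pinned → 40 h at 37 C → luminescence read at 0, 8, 16, 24, 32, 40 h.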

[3] = qHTS RealTime-Glo MT Cell Viability Assay in HEK293 cells - 40 hour (AID 1224874); details: RealTime-Glo luminescence; max response: stronger effect = lower value; note: nearly all actives have a fitted effect of over 50% in size; note: potency is the fitted concentration of half-maximal effect
In short: (§3)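 Cells were seeded together with NanoLuc luciferase and a prosubstrate that viable cells reduce to a luciferase substrate. After a 5 h incubation at 37 C/5% CO2, compounds were added and luminescence was measured repeatedly during 40 h of treatment.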

[4] = A CellTox Green Cytotoxicity Assay to monitor cytotoxicity in HepG2 cells - 16 hour (AID 1224876); note: nearly all actives have a fitted effect of over 45% in size
In short: (§4)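 Read-out is fluorescence of a cyanine dye excluded from live cells that stains DNA of dead HepG2 cells, with signal proportional to cytotoxicity. Plates were read at 0, 8, 16, 24, 32 and 40 h after compound addition.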

[5] = qHTS RealTime-Glo MT Cell Viability Assay in HepG2 cells - 32 hour (AID 1224877); note: nearly all actives have a fitted effect of over 55% in size
In short: (§5)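 Real-time, nonlytic viability: 600 HepG2 cells/well mixed with NanoLuc enzyme plus prosubstrate; 5 h settle, compound (DMSO) added by pintool; luminescence monitored over 40 h at 37 C.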

[6] = A CellTox Green Cytotoxicity Assay to monitor cytotoxicity in HepG2 cells - 24 hour (AID 1224878); note: nearly all actives have a fitted effect of over 45% in size
In short: as §4

[7] = A CellTox Green Cytotoxicity Assay to monitor cytotoxicity in HepG2 cells - 40 hour (AID 1224879); note: nearly all actives have a fitted effect of over 40% in size
In short: as §4

[8] = qHTS RealTime-Glo MT Cell Viability Assay in HEK293 cells - 0 hour (AID 1224880); note: top concentration of the series differs between compounds; nearly all actives have a fitted effect of over 45% in size
In short: as §3

[9] = A CellTox Green Cytotoxicity Assay to monitor cytotoxicity in HepG2 cells - 0 hour (AID 1224882); note: nearly all actives have a fitted effect of over 35% in size
In short: as §4

[10] = A CellTox Green Cytotoxicity Assay to monitor cytotoxicity in HepG2 cells - 32 hour (AID 1224883); note: nearly all actives have a fitted effect of over 50% in size
In short: as §4

[11] = A CellTox Green Cytotoxicity Assay to monitor cytotoxicity in HEK293 cells - 8 hour (AID 1224884); note: nearly all actives have a fitted effect of over 35% in size
In short: (§6)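 Nonlytic real-time cytotoxicity: HEK293 + CellTox Green reagent plated, 5 h preincubation, pintool compound addition (23 nL in DMSO), 37 C for 40 h, fluorescence measured at successive time points.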

[12] = qHTS RealTime-Glo MT Cell Viability Assay in HepG2 cells - 16 hour (AID 1224885); note: nearly all actives have a fitted effect of over 50% in size
In short: as §5

[13] = qHTS RealTime-Glo MT Cell Viability Assay in HEK293 cells - 24 hour (AID 1224886); note: nearly all actives have a fitted effect of over 50% in size; note: potency is the fitted concentration of half-maximal effect
In short: as §2

[14] = qHTS RealTime-Glo MT Cell Viability Assay in HEK293 cells - 8 hour (AID 1224887); note: nearly all actives have a fitted effect of over 50% in size; note: potency is the fitted concentration of half-maximal effect
In short: as §3

[15] = A CellTox Green Cytotoxicity Assay to monitor cytotoxicity in HEK293 cells - 16 hour (AID 1224888); note: nearly all actives have a fitted effect of over 35% in size
In short: as §6

[16] = qHTS RealTime-Glo MT Cell Viability Assay in HepG2 cells - 0 hour (AID 1224889); note: nearly all actives have a fitted effect of over 50% in size
In short: as §5

[17] = qHTS RealTime-Glo MT Cell Viability Assay in HepG2 cells - 8 hour (AID 1224873); note: nearly all actives have a fitted effect of over 55% in size
In short: as §1

[18] = A CellTox Green Cytotoxicity Assay to monitor cytotoxicity in HEK293 cells - 24 hour (AID 1224875); note: series mostly up to about 77 µM; nearly all actives have a fitted effect of over 45% in size
In short: as §6

[19] = A CellTox Green Cytotoxicity Assay to monitor cytotoxicity in HEK293 cells - 32 hour (AID 1224881); note: nearly all actives have a fitted effect of over 40% in size
In short: as §6

[20] = A CellTox Green Cytotoxicity Assay to monitor cytotoxicity in HEK293 cells - 40 hour (AID 1224871); note: nearly all actives have a fitted effect of over 45% in size
In short: as §6
% is set by controls: 0 for no effect and ±100 for the full control effect.

COc1ccc(C(=O)Nc2ccccc2)cc1[N+](=O)[O-]
active: Potency [2] 24.7 µM | Potency [3] 24.7 µM | Potency [13] 24.7 µM | Potency [14] 24.7 µM
inactive: Potency [1] | Potency [4] | Potency [5] | Potency [6] | Potency [7] | Potency [8] | Potency [9] | Potency [10] | Potency [11] | outcome [12] | Potency [15] | Potency [16]

O=[N+]([O-])c1cccc(I)c1
inactive: Potency [1] | Potency [2] | outcome [17] | max response [3] 0.342% | Potency [18] | Potency [4] | Potency [5] | Potency [6] | Potency [8] | Potency [9] | Potency [10] | Potency [11] | outcome [12] | Potency [13] | Potency [14] | Potency [15] | Potency [16]

O=C(O)c1cc(C(=O)O)cc([N+](=O)[O-])c1
inactive: Potency [1] | Potency [2] | outcome [17] | max response [3] 8.3% | Potency [18] | Potency [4] | Potency [5] | Potency [6] | Potency [8] | Potency [19] | Potency [9] | Potency [10] | Potency [11] | outcome [12] | Potency [13] | Potency [14] | Potency [15] | Potency [16]

COc1cc(CNC(=O)CCCC/C=C/C(C)C)ccc1O
active: Potency [2] 4.25 µM | Potency [3] 8.48 µM | Potency [13] 4.77 µM | Potency [14] 2.39 µM
inactive: Potency [1] | Potency [18] | Potency [4] | Potency [5] | Potency [7] | Potency [8] | Potency [19] | Potency [9] | Potency [10] | Potency [11] | outcome [12] | Potency [15] | Potency [16]

COc1ccc(/C=C/c2cc(OC)cc(=O)o2)cc1
active: Potency [3] 8.92 µM
inactive: Potency [1] | outcome [17] | Potency [18] | Potency [5] | Potency [6] | Potency [7] | Potency [8] | Potency [19] | Potency [9] | Potency [10] | Potency [11] | outcome [12] | Potency [14] | Potency [15]

O=C1OC(=O)C2CC=CCC12 (centres undefined)
inactive: Potency [20] | Potency [2] | outcome [17] | max response [3] 0.701% | Potency [18] | Potency [5] | Potency [6] | Potency [8] | Potency [19] | Potency [9] | Potency [10] | Potency [11] | outcome [12] | Potency [13] | Potency [14] | Potency [15] | Potency [16]

C=C(C)C(=O)OCCCCCCCCCCOC(=O)C(=C)C
inactive: Potency [2] | max response [3] -16.4% | Potency [18] | Potency [4] | Potency [5] | Potency [6] | Potency [8] | Potency [19] | Potency [9] | Potency [10] | Potency [11] | outcome [12] | Potency [13] | Potency [14] | Potency [15] | Potency [16]

O=C(NC1CCN(CCc2c[nH]c3ccccc23)CC1)c1ccccc1
inactive: Potency [20] | Potency [18] | Potency [4] | Potency [5] | Potency [6] | Potency [7] | Potency [8] | Potency [19] | Potency [9] | Potency [10] | Potency [11] | outcome [12] | Potency [15] | Potency [16]
active: Potency [2] 9.52 µM | Potency [3] 9.52 µM | Potency [13] 8.49 µM | Potency [14] 9.52 µM

CC(=O)Nc1ccccc1O
inactive: Potency [20] | Potency [2] | outcome [17] | max response [3] 2.65% | Potency [18] | Potency [4] | Potency [5] | Potency [6] | Potency [7] | Potency [8] | Potency [19] | Potency [9] | Potency [10] | Potency [13] | Potency [14] | Potency [15] | Potency [16]

CC(C)(C)NCC(O)COc1ccc(NC(=O)NC2CCCCC2)cc1 (centres undefined)
inactive: Potency [20] | Potency [18] | Potency [4] | Potency [6] | Potency [9] | Potency [10]

CC(CCl)OC(C)CCl (centres undefined)
inactive: Potency [20] | Potency [2] | outcome [17] | max response [3] -1.61% | Potency [18] | Potency [5] | Potency [6] | Potency [8] | Potency [9] | Potency [10] | Potency [11] | outcome [12] | Potency [13] | Potency [14] | Potency [15] | Potency [16]

C=C[Si]1(C)O[Si](C)(C=C)O[Si](C)(C=C)O[Si](C)(C=C)O1 (centres undefined)
inactive: Potency [20] | Potency [2] | outcome [17] | max response [3] -1.07% | Potency [18] | Potency [5] | Potency [8] | Potency [19] | Potency [9] | Potency [11] | outcome [12] | Potency [13] | Potency [14] | Potency [15] | Potency [16]

C=CC(C)(O)CC/C=C(/C)CCC=C(C)C (centres undefined)
inactive: Potency [2] | outcome [17] | max response [3] 0.65% | Potency [18] | Potency [4] | Potency [5] | Potency [6] | Potency [8] | Potency [19] | Potency [9] | Potency [10] | Potency [11] | outcome [12] | Potency [13] | Potency [14] | Potency [15] | Potency [16]

O=C(N[C@@H](Cc1ccccc1)[C@@H](O)C(=O)N1C[C@@H](O)[C@@H](O)C1)c1cc2cc(Cl)ccc2[nH]1
inactive: Potency [2] | outcome [17] | Potency [18] | Potency [5] | Potency [8] | Potency [19] | Potency [9] | Potency [11] | outcome [12] | Potency [14] | Potency [15] | Potency [16]

Cc1c(Cl)cccc1Nc1ccccc1C(=O)O
inactive: Potency [20] | Potency [2] | outcome [17] | max response [3] -5.01% | Potency [18] | Potency [4] | Potency [5] | Potency [6] | Potency [8] | Potency [19] | Potency [9] | Potency [10] | Potency [11] | outcome [12] | Potency [13] | Potency [14] | Potency [15] | Potency [16]

C[C@]12CCC(=O)C=C1[C@@H]1C[C@@H]1[C@H]1[C@@H]3[C@@H]4C[C@@H]4[C@@]4(CCC(=O)O4)[C@@]3(C)CC[C@@H]12
inactive: Potency [20] | outcome [17] | Potency [18] | Potency [5] | Potency [6] | Potency [8] | Potency [19] | Potency [9] | Potency [10] | Potency [11] | outcome [12] | Potency [14] | Potency [15] | Potency [16]
